In PubChem BioAssay (Tox21) one finds Potency data, which are given here for 24 compounds.

The target of assay [1] is Cytochrome P450 2D6 (Homo sapiens) (UniProt P10635). Put plainly: Cytochrome P450 Family 2 Subfamily D Member 6 (CYP2D6) small molecule antagonists: luciferase reporter qHTS assay (AID 1671196). Note: nearly all actives have a fitted effect of over 50% in size. In outline:
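Chemicals tested for interference with CYP2D6 activity; proluciferin substrate, NADPH regeneration, 1 h at room temperature, luminescent detection.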
(In general: In a reporter assay the amount or activity of a reporter protein is the signal.)

For assay [2], the target named is Cytochrome P450 2C19 (Homo sapiens) (UniProt P33261). The assay can be described thus: Cytochrome P450 Family 2 Subfamily C Member 19 (CYP2C19) small molecule antagonists: luciferase reporter qHTS assay (AID 1671197). Note: nearly all actives have a fitted effect of over 65% in size. In a few lines:
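Luminescent readout of CYP2C19 activity: luciferin product detected 20 min after adding detection reagent. Before that, compound and enzyme-substrate mix preincubated 10 min at room temperature; NADPH-regenerating system started a 1 h, 37C reaction. Ketoconazole as positive control.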

Assay [3] has as its target Cytochrome P450 2C9 (Homo sapiens) (UniProt P11712). The assay can be described thus: Cytochrome P450 Family 2 Subfamily C Member 9 (CYP2C9) small molecule antagonists: luciferase reporter qHTS assay (AID 1671198). Note: nearly all actives have a fitted effect of over 50% in size. In outline: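 Enzyme-substrate mix preincubated with compound 10 min at room temperature; reaction started with NADPH regeneration solution, 1 h 37C. Luminescent luciferin product read after 20 min detection reagent.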

Assay [4] deals with Cytochrome P450 1A2 (Homo sapiens) (UniProt P05177). The assay can be described thus: Cytochrome P450 Family 1 Subfamily A Member 2 (CYP1A2) small molecule antagonists: luciferase reporter qHTS assay (AID 1671199). Note: nearly all actives have a fitted effect of over 50% in size. In outline: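 Read-out is luminescence from luciferin detection reagent (20 min) proportional to CYP1A2 activity; compounds in DMSO preincubated 10 min with enzyme and proluciferin substrate, then NADPH regeneration solution, 1 h, room temperature.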

Assay [5] deals with Voltage-gated inwardly rectifying potassium channel KCNH2 (Homo sapiens) (UniProt Q12809). Put plainly: Human Ether-a-go-go-Related Gene (hERG) channel small molecule antagonists: fluorescence cell-based qHTS assay (AID 1671200). Note: nearly all actives have a fitted effect of over 50% in size. In a few lines: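 hERG-U2OS cells plated overnight at 37 C, loaded with FluxOR II dye 1 h at RT in dark; after 10 min, thallium stimulus added. Fluorescence (480/540 nm) read kinetically for 2 min at 1 s intervals.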
(In general: The hERG channel carries a current that helps repolarise heart muscle cells.)

The target of assay [6] is Cytochrome P450 3A4 (Homo sapiens) (UniProt P08684). The assay can be described thus: Cytochrome P450 Family 3 Subfamily A Member 4 (CYP3A4) small molecule antagonists: luciferase reporter qHTS assay (AID 1671201). Note: nearly all actives have a fitted effect of over 50% in size. In a few lines:
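P450-Glo CYP3A4 luminescent assay: compounds preincubated 10 min at room temperature with enzyme and proluciferin substrate, NADPH regeneration added, 1 h room-temperature reaction, stopped with luciferin detection reagent; luminescence read after 20 min. Ketoconazole positive control.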

Several values for one entry are separate records, joined by “and”; a condition that tells them apart may be missing. Identical values can stand only once. Results filed as inconclusive are left out. Some compounds were tested as several samples or in several runs, with calls that do not always agree. Activity calls are given as the source filed them. Calls come from the whole dose curve; as a rule, active = well fitted curve in the direction sought with a large enough effect in the repeat runs; inconclusive = weak or mixed curves; inactive = no such curve, though single readings can be large; an effect the other way counts as inactive or inconclusive.
Potency is the fitted concentration of half-maximal effect.

Cytochrome P450 2C19 (Homo sapiens), sequence (P33261 whole entry, looked up): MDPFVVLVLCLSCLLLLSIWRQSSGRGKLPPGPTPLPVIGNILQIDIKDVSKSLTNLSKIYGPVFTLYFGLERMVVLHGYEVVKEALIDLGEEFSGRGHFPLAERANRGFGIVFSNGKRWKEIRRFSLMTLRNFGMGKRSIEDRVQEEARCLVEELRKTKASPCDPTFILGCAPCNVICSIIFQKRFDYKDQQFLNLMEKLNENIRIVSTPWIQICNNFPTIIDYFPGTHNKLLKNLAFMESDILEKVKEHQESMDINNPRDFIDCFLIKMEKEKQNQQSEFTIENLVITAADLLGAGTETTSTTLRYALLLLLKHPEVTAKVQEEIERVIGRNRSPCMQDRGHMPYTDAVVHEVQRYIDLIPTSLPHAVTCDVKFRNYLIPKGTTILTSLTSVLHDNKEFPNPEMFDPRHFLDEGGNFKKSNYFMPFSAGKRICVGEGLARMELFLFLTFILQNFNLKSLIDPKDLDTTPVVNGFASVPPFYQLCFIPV
Cytochrome P450 2D6 (Homo sapiens), sequence (P10635 whole entry, looked up): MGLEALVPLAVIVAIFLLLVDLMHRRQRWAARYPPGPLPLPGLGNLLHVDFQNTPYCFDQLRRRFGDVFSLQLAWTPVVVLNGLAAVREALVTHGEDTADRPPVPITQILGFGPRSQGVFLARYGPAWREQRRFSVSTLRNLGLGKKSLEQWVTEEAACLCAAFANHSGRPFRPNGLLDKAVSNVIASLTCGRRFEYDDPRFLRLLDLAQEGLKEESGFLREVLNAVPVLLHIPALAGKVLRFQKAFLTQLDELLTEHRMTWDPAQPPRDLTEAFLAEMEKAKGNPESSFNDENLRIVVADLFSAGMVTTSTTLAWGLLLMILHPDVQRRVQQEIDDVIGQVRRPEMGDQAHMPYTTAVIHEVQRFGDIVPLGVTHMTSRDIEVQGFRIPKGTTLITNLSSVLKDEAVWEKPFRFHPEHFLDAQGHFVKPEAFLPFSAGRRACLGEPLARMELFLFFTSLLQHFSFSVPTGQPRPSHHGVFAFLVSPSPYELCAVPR
Cytochrome P450 1A2 (Homo sapiens), sequence (P05177 whole entry, looked up): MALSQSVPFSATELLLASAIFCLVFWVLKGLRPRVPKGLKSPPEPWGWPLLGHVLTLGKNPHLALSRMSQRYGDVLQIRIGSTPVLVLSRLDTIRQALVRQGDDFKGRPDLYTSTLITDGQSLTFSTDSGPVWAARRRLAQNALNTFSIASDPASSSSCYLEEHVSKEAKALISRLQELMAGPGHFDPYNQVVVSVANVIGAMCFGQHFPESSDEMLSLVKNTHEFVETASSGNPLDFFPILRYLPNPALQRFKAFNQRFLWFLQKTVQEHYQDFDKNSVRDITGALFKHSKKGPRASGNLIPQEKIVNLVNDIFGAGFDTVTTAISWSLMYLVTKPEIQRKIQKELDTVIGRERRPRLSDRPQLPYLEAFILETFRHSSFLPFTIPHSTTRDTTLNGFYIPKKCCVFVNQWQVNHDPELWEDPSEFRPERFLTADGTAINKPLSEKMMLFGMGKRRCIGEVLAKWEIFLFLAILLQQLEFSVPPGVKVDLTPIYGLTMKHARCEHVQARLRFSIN
Cytochrome P450 2C9 (Homo sapiens), sequence (P11712 whole entry, looked up): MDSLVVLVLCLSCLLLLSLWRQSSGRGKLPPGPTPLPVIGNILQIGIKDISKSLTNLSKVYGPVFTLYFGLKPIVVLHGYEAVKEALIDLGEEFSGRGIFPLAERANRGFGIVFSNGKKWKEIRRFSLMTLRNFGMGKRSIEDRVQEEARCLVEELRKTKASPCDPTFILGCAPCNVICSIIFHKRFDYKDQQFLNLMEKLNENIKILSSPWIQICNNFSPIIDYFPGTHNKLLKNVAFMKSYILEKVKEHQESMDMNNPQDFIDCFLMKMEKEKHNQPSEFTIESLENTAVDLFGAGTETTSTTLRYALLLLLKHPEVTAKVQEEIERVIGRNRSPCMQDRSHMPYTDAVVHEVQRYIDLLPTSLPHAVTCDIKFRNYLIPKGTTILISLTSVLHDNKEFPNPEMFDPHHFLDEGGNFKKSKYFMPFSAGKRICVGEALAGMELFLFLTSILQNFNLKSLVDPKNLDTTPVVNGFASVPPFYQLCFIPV
Voltage-gated inwardly rectifying potassium channel KCNH2 (Homo sapiens), sequence (Q12809 whole entry, looked up): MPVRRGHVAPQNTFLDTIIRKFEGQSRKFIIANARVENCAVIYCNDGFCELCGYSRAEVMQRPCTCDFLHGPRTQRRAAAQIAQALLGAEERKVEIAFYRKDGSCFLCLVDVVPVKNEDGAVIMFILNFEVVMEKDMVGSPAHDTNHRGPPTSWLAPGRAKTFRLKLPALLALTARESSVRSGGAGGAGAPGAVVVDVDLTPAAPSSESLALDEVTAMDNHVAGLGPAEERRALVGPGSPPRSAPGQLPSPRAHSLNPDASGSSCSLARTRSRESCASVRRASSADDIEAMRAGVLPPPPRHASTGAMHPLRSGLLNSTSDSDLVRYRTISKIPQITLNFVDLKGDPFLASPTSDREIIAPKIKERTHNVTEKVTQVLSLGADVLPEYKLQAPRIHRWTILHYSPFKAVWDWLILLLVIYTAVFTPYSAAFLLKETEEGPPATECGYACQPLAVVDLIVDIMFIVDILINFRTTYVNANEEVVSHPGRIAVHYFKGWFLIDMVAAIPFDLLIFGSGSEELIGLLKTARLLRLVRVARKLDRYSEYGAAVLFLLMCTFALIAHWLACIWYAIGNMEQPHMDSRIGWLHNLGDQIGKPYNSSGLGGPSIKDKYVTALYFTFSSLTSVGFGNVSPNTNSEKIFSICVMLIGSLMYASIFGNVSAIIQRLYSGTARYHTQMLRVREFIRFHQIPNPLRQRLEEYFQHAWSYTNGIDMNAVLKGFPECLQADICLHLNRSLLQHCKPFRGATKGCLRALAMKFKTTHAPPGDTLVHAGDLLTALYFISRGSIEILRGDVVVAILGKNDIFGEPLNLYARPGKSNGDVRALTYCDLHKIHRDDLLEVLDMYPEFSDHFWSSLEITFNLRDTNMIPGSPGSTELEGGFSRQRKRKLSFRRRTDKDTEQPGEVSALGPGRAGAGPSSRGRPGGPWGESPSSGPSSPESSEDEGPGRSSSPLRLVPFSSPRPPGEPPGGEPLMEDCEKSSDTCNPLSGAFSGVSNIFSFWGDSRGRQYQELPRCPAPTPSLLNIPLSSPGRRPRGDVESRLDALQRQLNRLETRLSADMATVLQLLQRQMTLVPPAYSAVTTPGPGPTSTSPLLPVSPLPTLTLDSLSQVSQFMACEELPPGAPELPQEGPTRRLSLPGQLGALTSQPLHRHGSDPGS
Cytochrome P450 3A4 (Homo sapiens), sequence (P08684 whole entry, looked up): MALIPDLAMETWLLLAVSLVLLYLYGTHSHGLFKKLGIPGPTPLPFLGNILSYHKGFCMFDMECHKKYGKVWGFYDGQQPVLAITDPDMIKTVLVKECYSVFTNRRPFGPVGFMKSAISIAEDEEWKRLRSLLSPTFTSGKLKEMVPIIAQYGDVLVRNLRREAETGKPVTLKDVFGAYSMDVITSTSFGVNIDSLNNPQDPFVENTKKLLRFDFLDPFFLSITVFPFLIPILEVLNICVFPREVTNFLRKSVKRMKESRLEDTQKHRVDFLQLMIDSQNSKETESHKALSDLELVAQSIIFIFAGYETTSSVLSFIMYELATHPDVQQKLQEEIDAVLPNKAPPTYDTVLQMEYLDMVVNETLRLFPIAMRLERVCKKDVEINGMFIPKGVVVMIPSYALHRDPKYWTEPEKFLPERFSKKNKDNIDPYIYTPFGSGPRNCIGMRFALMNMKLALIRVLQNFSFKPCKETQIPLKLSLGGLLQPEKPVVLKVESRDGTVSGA

As to `COC(=O)c1cccnc1`, the Potency result in assay [1], in assay [2], in assay [3], in assay [4], in assay [5] and in assay [6] was “inactive” in each case.
For the compound `O=C1C(c2[nH]c3ccccc3c2O)=Nc2ccccc21`, the Potency result in assay [1], in assay [2], in assay [3], in assay [5] and in assay [6] was “inactive” in each case. In addition, the Potency result in assay [4] was “inactive and 34.7 µM (active)”.
With `OC1C(O)C(O)C(O)C(O)C1O` (stereo not drawn), the Potency result in assay [1], in assay [2], in assay [3], in assay [4], in assay [5] and in assay [6] was “inactive” each time.
With `COc1ccc(N)c(C)c1`, the Potency in assay [1] is 8.9 µM (active) and 31.7 µM (active); in assay [2], 39.8 µM (active) and 39.9 µM (active); in assay [3], 35.4 µM (active) and 63.3 µM (active); in assay [4], 15.8 µM (active) and 12.6 µM (active); in assay [6] it was 31.6 µM (active). The Potency result in assay [5] is “inactive”.
As to `CCCOC(=O)c1ccccc1`, the Potency entry in assay [1], in assay [2], in assay [3], in assay [4], in assay [5] and in assay [6] was “inactive” in each case.
Take `O=c1[nH]cnc2[nH]ncc12`: the Potency result in assay [1], in assay [2], in assay [3], in assay [4], in assay [5] and in assay [6] was “inactive” throughout.
On to `O=C(O)c1ccc(S(=O)(=O)N(Cl)Cl)cc1`, for which the Potency in assay [1] is 35.8 µM (active) and inactive. Also, the Potency entry in assay [2], in assay [3], in assay [4], in assay [5] and in assay [6] was “inactive” in each case.
Take `CC(C)(Oc1ccc(CCNC(=O)c2ccc(Cl)cc2)cc1)C(=O)O`: the Potency result in assay [1], in assay [2], in assay [4], in assay [5] and in assay [6] was “inactive” in each case. Moreover, in assay [3], the Potency was 28.3 µM (active) and 13.8 µM (active).
For the compound `CC(=O)OCc1ccccc1`, the Potency entry in assay [1], in assay [2], in assay [3], in assay [4], in assay [5] and in assay [6] was “inactive” each time.
For the compound `CC(C)CC(=O)CC(C)CC(C)C` (stereo not drawn), the Potency result in assay [1], in assay [3], in assay [4], in assay [5] and in assay [6] was “inactive” throughout. Further, the Potency in assay [2] was 79.2 µM (active) and inactive.
For `CCCCCCCC=O`, the Potency result in assay [1], in assay [2], in assay [3], in assay [4], in assay [5] and in assay [6] was “inactive” throughout.
As for `C=CC(C)CCCC(C)(C)O` (stereo not drawn), the Potency in assay [1] is 31.7 µM (active); in assay [4], 39.8 µM (active); in assay [5] it was 43.6 µM (active) and inactive. The Potency result in assay [2], in assay [3] and in assay [6] was “inactive” each time.
Take `CCCCC(C=O)CC` (stereo not drawn): the Potency result in assay [1], in assay [2], in assay [3], in assay [4], in assay [5] and in assay [6] was “inactive” throughout.
For `C=CC[N+](C)(C)CC=C`, the Potency entry in assay [1], in assay [3], in assay [4], in assay [5] and in assay [6] was “inactive” throughout. Moreover, the Potency in assay [2] is 56.8 µM (active) and inactive.
Regarding `CC(=O)OCc1ccco1`, the Potency entry in assay [1], in assay [3], in assay [4], in assay [5] and in assay [6] was “inactive” in each case. Besides, the Potency in assay [2] was 70.6 µM (active) and inactive.
`CC(=O)c1ccc(O)cc1`: the Potency result in assay [1], in assay [2], in assay [3], in assay [4], in assay [5] and in assay [6] was “inactive” in each case.
Turning to `CC(=O)CC(C)(C)O`, the Potency result in assay [1], in assay [3], in assay [4], in assay [5] and in assay [6] was “inactive” throughout. Moreover, in assay [2], the Potency was 40.6 µM (active) and inactive.
With `NCCCCCCN`, the Potency in assay [1] is 32 µM (active) and 35.6 µM (active). The Potency entry in assay [2], in assay [3], in assay [4], in assay [5] and in assay [6] was “inactive” each time.
Turning to `CC1(C)NC(=O)NC1=O`, the Potency result in assay [1], in assay [2], in assay [3], in assay [5] and in assay [6] was “inactive” each time. Further, the Potency in assay [4] is 35.8 µM (active).
On to `COc1ccc(CCC(C)=O)cc1`, for which the Potency entry in assay [1], in assay [3], in assay [5] and in assay [6] was “inactive” each time. Also, the Potency was 28.3 µM (active) and inactive in assay [2]; 22.4 µM (active) and 20.4 µM (active) in assay [4].
`CC(CCl)OP(=O)(OC(C)CCl)OC(C)CCl` (stereo not drawn): the Potency result in assay [1] and in assay [5] was “inactive” in each case. Also, the Potency in assay [2] is 35.7 µM (active) and 21.1 µM (active); in assay [3], 40 µM (active) and 59.5 µM (active); in assay [4], 28.3 µM (active) and 14.9 µM (active).
As to `Cc1ccc([N+](=O)[O-])cc1S(=O)(=O)O`, the Potency in assay [1] was 39.2 µM (active); in assay [2], 35.6 µM (active); in assay [3], 56.4 µM (active); in assay [4] it was “inactive and 63.3 µM (active)”. Further, the Potency result in assay [5] and in assay [6] was “inactive” in each case.
Take `COC(=O)CCCC(=O)OC`: the Potency entry in assay [1], in assay [2], in assay [3], in assay [4], in assay [5] and in assay [6] was “inactive” each time.
For `CCNC(=S)NCC`, the Potency entry in assay [1], in assay [2], in assay [3], in assay [5] and in assay [6] was “inactive” throughout. For the same compound, the Potency in assay [4] was 44.8 µM (active).
